According to PubChem BioAssay AID2567 (National Center for Advancing Translational Sciences (NCATS), 2010):
Inconclusive results are not listed. Entries that show only a call come without a potency. Activity calls are given as the source filed them. The call rests on the fitted dose curve; in most records, active means well fitted antagonist curve with a large enough effect in the main read-out, with a control signal flat; inconclusive means small, poorly fitted or top-dose-only effect; inactive means no such curve, though single readings can be large or run the other way.

These molecules were tested against Neuropeptide S receptor (Homo sapiens) (UniProt Q6W5P4) (assay: Confirmation Concentration-Response Assay for Antagonists of the Neuropeptide S Receptor: Calcium Signal Transduction, SAR for Probe). Conditions: CHO-NPSR cells, NPS-induced calcium fluorescence, FDSS; series mostly up to 19.3 µM.
Description: NIH Chemical Genomics Center [NCGC] NIH Molecular Libraries Probe Production centers Network [MLPCN] MLPCN Grant: X01-DA026210-01 Assay Submitter (PI): Heilig, Markus Alexander NCGC Assay Overview: Neuropeptide S receptor (NPSR), previously known as GPR154, is a recently de-orphanized G protein coupled receptor. Its endogenous ligand is the 20 amino acids peptide Neuropeptide S (NPS). […] NPS and its receptor are found in various tissues. Specifically they are highly expressed in brain areas that have been implicated in modulation of arousal, stress and anxiety. Central administration of NPS in mice produces an unusual profile of activity by inducing wakefulness and arousal, while at the same time suppressing anxiety. Therefore, NPSR may represent a novel drug target for the treatment of sleep and anxiety disorders. To identify NPSR antagonists, we developed a cell-based assay with transfected NPS receptor. NPS can stimulate the production of cAMP as well as release intracellular calcium in Chinese hamster ovary cells stably expressing NPS receptor. This change in intracellular calcium can be detected using a calcium indicator dye on a calcium imaging plate reader system (FDSS).
NCGC Assay Protocol Summary: A Chinese hamster ovary (CHO) cell line stably expressing the NPS receptor (CHO-NPSR) was obtained from Dr. Heilig lab at NIAAA and maintained in F-12 Kaighn's media (Invitrogen, Carlsbad, CA, 21127) supplemented with 10 % FBS, 100 units/ml penicillin, 100 ug/ml streptomycin and 250 ug/ml geneticin at 37C, 5% CO2 in a humidified atmosphere. Before the assay, aliquots of cells were frozen and stored at -135C. The assay was performed on a FDSS-7000 kinetic plate reader in 1536-well format. For both agonist (1-220s) and antagonist (221-400s) phases, the maximums of kinetic fluorescence responses were converted separately into text files using the instrument's software data export utility. Data for agonist response were normalized to the controls for basal activity (DMSO only) and 100% activation (NPS). […] AC50 values were determined from concentration-response data modeled with the standard Hill equation. NPS 1536-well FDSS assay protocol: (1) Frozen CHO-NPSR cells were thaw, washed once with fresh media and resuspended in F-12 Kaighn's media supplemented with 10 % FBS, 100 units/ml penicillin and 100 ug/ml streptomycin. Cells were plated at 3 ul/well (1200 cells) to black, clear-bottom, tissue-culture treated 1536-well plates, and then cultured at 37C, 5 % CO2 for 16 to 30 hours. (2) Add 3 ul of calcium dye (from High Performance PBX Calcium Assay Kit, BD Biosciences). The calcium dye was prepared according to the manufactory's instruction. (3) Incubation at 37C, 5 % CO2 for 60 to 120 min. (4) Load plates to FDSS-7000. The following steps were performed on FDSS-7000. (5) Record fluorescent background (Ex 480 nm, Em 520-560 nm) for 10 s. (6) Add 23 nl/well of compound in DMSO solution. The final titration for each compound was between 0.6 nM and 46 uM. Record agonist response for 210 s. (7) Add 2 ul of stimulation reagent (1X HBSS buffer, 0.1% BSA, 60 nM NPS). Record antagonist response for 140 s. Keywords: MLSMR, MLPCN, NIH Roadmap, qHTS, NCGC, NPS, Neuropeptide S Antagonists

Sequence of Neuropeptide S receptor (Homo sapiens) (Q6W5P4 whole entry, looked up): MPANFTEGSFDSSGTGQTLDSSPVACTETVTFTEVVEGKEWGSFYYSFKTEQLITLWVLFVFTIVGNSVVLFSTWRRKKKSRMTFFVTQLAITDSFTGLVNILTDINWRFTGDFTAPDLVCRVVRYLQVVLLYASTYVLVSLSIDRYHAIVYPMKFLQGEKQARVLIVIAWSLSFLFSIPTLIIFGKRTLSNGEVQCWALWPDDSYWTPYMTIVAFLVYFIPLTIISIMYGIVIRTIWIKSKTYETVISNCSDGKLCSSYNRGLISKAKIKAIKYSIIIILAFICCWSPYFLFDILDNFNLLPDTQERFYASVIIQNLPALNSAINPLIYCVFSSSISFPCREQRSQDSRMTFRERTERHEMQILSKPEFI

| SMILES | Potency |
| --- | --- |
| OC(c1ccccc1)(c1ccccc1)c1cnc2ccccn12 | inactive |
| N=C1c2ccccc2CN1c1ccc(N2CCOCC2)c(S(=O)(=O)Nc2ccc(Cl)cc2)c1 | 1410 nM (active) |
| COc1ccc(C2c3c(ncn(CCCc4ccccc4)c3=N)Oc3ccc4ccccc4c32)cc1OC (stereo not given) | inactive |
| COc1cccc(C2c3c(ncn(-c4ccc(C#N)cc4)c3=N)Oc3ccc4ccccc4c32)c1 (stereo not given) | 5520 nM (active) |
| Cc1c(P(=S)(c2ccccc2)c2ccccc2)c2ccccc2n1CCCc1ccccc1 | inactive |
| CN(C)C(=O)Oc1cccc([N+](C)(C)C)c1 | inactive |
| COc1cccc(C2c3c(ncn(-c4cccc(F)c4)c3=N)Oc3ccc4ccccc4c32)c1 (stereo not given) | 220 nM (active) |
| COc1cccc(C2c3c(ncn(Cc4cccs4)c3=N)Oc3ccc4ccccc4c32)c1 (stereo not given) | 3480 nM (active) |
| COc1cccc(C2c3c(ncn(-c4ccc(Br)cc4)c3=N)Oc3ccc4ccccc4c32)c1 (stereo not given) | 2760 nM (active) |
| COc1ccc(C2c3c(ncn(Cc4ccccc4)c3=N)Oc3ccc4ccccc4c32)cc1OC (stereo not given) | 1390 nM (active) |
| COc1ccc(C2c3c(n(Cc4ccccc4)cnc3=N)Oc3ccc4ccccc4c32)cc1OC (stereo not given) | inactive |
| Oc1ccc(N=Nc2nccs2)c(O)c1 | inactive |
| COc1ccc(C2C3=C(N=CN(CCN4CCOCC4)C3N)Oc3ccccc32)cc1OC (stereo not given) | inactive |
| COc1ccc(C2c3ccc(OCc4ccccc4)cc3Oc3ncn(CCN4CCOCC4)c(=N)c32)cc1OC (stereo not given) | inactive |
| Cc1c(P(=S)(c2ccccc2)c2ccccc2)c2ccccc2n1C(=O)Cc1ccccc1 | inactive |
| c1ccc(P(c2ccccc2)c2cnc3ccccn23)cc1 | 11000 nM (active) |
| CC(=O)c1sc(N/N=C\c2ccccc2O)nc1C | 1120 nM (active) |
| CC1(C)Cc2c(c(N3CCOCC3)nc3sc4c(NCC5CCCO5)nnnc4c23)CS1 (stereo not given) | inactive |
| COc1ccc(C(=O)N(Cc2ccco2)Cc2cccs2)c(O)c1 | inactive |
| COc1ccc2c(c1)Oc1ncn(CCN3CCOCC3)c(=N)c1C2c1ccc(OC)c(OC)c1 (stereo not given) | 11000 nM (active) |

| SMILES | Potency |
| --- | --- |
| Cn1nc(-c2ccc(Cl)cc2)nc2c(=O)n(C)c(=O)nc1-2 | inactive |
| Cc1c(P(=S)(c2ccccc2)c2ccccc2)[n+]2ccccc2n1CC(=O)c1ccccc1 | 2760 nM (active) |
| CCC(C)(CCN1CCOCC1)N(Cc1cc2ccccc2n(C)c1=O)C(=O)C1CCCCC1 (stereo not given) | 110 nM (active) |
| COc1cccc(C2c3c(ncn(-c4ccc5c(c4)OCO5)c3=N)Oc3ccc4ccccc4c32)c1 (stereo not given) | 552 nM (active) |
| CCCCCN1C=CC=C/C1=C\C=C(C#N)C#N | inactive |
| COc1cccc(C2c3c(ncn(-c4ccccc4C(C)(C)C)c3=N)Oc3ccc4ccccc4c32)c1 (stereo not given) | 4380 nM (active) |
| COc1cccc(C2c3c(ncn(-c4ccccc4OC)c3=N)Oc3ccc4ccccc4c32)c1 (stereo not given) | 1100 nM (active) |
| Cc1oc2c(c1C(=O)NCc1cccnc1)C(=O)c1ccccc1C2=O | inactive |
| CN(C)C(=S)N=Nc1[nH]c2ccccc2c1O | inactive |
| COc1cccc(C2c3c(ncn(-c4cccc(Br)c4)c3=N)Oc3ccc4ccccc4c32)c1 (stereo not given) | 4380 nM (active) |
| COc1cccc(C2c3c(ncn(-c4cccc(C)c4)c3=N)Oc3ccc4ccccc4c32)c1 (stereo not given) | 4380 nM (active) |
| Cc1nc2ccccn2c1P(=O)(c1ccccc1)c1ccccc1 | inactive |
| COc1cccc(C2c3c(ncn(-c4ccc(C)cc4)c3=N)Oc3ccc4ccccc4c32)c1 (stereo not given) | 3480 nM (active) |
| CN(C)c1nc(=Nc2cccc(Cl)c2)ss1 | inactive |
| COc1ccc(C2c3c(nc(CCCc4ccccc4)[nH]c3=O)Oc3ccc4ccccc4c32)cc1OC (stereo not given) | inactive |
| COc1ccc(C2c3c(ncn(CCc4ccccc4)c3=N)Oc3ccc4ccccc4c32)cc1OC (stereo not given) | inactive |
| COc1ccc(C2c3c(nc(CCc4ccccc4)[nH]c3=O)Oc3ccc4ccccc4c32)cc1OC (stereo not given) | inactive |
| Cc1ccc(S(=O)(=O)Nc2cccc3ncccc23)s1 | 3160 nM (active) |
| C/C(=N\Nc1ncc(Cl)cc1Cl)c1ccccn1 | 2510 nM (active) |
| C(=N\Nc1nc(-c2ccccn2)nc2ccccc12)/c1ccccc1 | inactive |
